# PubChem BioAssay (NCI)
# About 83,000 compounds went through this panel and 20% of them were active in at least one assay; those are over-represented in the sample as a whole.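 Activity criterion: percent growth below 10, measured after cells in 96-well plates were exposed to a single compound concentration for 48 hours.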 Active and inactive are the calls of the source.
# System: HL-60(TB) leukemia
# Experiment: NCI-60 one-dose screen, 48 h (100 = growth as untreated, 0 = no growth, -100 = all killed)
# Conditions: 10 µM unless noted
row,Compound,growth
1,C=C1CCC2C3(C)COC(c4ccc(NC(C)=O)cc4)OC3CCC2(C)C1C/C=C1/C(=O)OCC1O (stereo not given),32.8% (inactive)
2,CC(=O)OC1Oc2ccccc2-c2oc(=O)c(-c3cc4ccc(N(C)C)cc4oc3=O)cc21 (stereo not given),-9.4% (active)
3,COCCn1cc(-c2nc(-c3cc4cccnc4[nH]3)cs2)c2cc(OC)ccc21,55.5% (inactive)
4,CC12CCC(O)CC1=CCC1C2CCC2(C)C3=NN=CC3CC12 (stereo not given),103% (inactive)
5,CC(C)C(C)(C)c1ccc(O)cc1,104% (inactive)
6,COc1ccc(C(=O)/C=C/c2ccc(Cl)cc2)cc1S(N)(=O)=O,-3.41% (active)
7,CN(C(=O)c1ccccc1)N(C)C(=O)c1ccccc1,92.8% (inactive)
8,Cc1ccc(-c2cc(-c3ccccc3)n(-c3ccccc3)n2)cc1,98.5% (inactive)
9,CC(=O)O[C@H]1[C@H](CC#CC#CC[C@@H]2C[C@]3(C)[C@H]4CC=C5[C@H]6[C@@H](C)[C@H](C)CC[C@]6(C(=O)NCCN(CCN)CCN)CC[C@@]5(C)[C@]4(C)CC[C@H]3C(C)(C)[C@H]2OC(C)=O)C[C@]2(C)[C@H]3CC=C4[C@H]5[C@@H](C)[C@H](C)CC[C@]5(C(=O)NCCN(CCN)CCN)CC[C@@]4(C)[C@]3(C)CC[C@H]2C1(C)C,34.2% (inactive)
10,O=C(C[n+]1ccn(CC(OCc2ccc(Cl)cc2Cl)c2ccc(Cl)cc2Cl)c1)c1ccc(F)cc1 (stereo not given),-51.8% (active)
11,CCOC(=O)NNc1nncc2ccccc12,103% (inactive)
12,COc1cccc2c(N=NC(=O)c3ccc(S(N)(=O)=O)cc3)c(O)[nH]c12,98.4% (inactive)
13,COc1cc(Nc2ncc(F)c(Nc3ccc4c(n3)N(COP(=O)(O)O)C(=O)C(C)(C)O4)n2)cc(OC)c1OC,52.8% (inactive)
14,CCC12OC(COc3ccccc3)CN1CCN2c1ccccc1 (stereo not given),94.7% [100 µM] (inactive)
15,CCOC(=O)C1CCN(S(=O)(=O)/N=C2/NC(=O)NC2=C(Cl)Cl)CC1,-45.9% (active)
16,CC(=O)N1C/C(=C/c2ccc(Cl)cc2)C(=O)/C(=C/c2ccc(Cl)cc2)C1,4.97% (active)
17,N=C(N)c1ccc(-c2ccc(-c3cccs3)o2)cc1,-28.5% (active)
18,COc1ccc(Nc2ncnc3ccc(-c4cncc(NS(C)(=O)=O)c4)cc23)cc1Cl,3.01% (active)
19,Nc1cc2c3c(cccc3c1)C(=O)N(CCN1CCCC1)C2=O,1.24% (active)
20,COc1ccc(-n2nc(C)c3c(Nc4ccc(NC(=O)Nc5c(Cl)cccc5Cl)cc4)ncnc32)cc1,97.8% (inactive)

row,Compound,growth
1,COc1cc(C2C3=C(COC3=O)N(CCO)c3cc4c(cc32)OCCO4)cc(OC)c1O (stereo not given),-9% (active)
2,O=C(/C=C/c1ccc(F)cc1)N1CCN(C(=O)/C=C/c2ccc(C(F)(F)F)cc2)CC1,97% (inactive)
3,COc1cc(C2C(C#N)=C(N)OC3=C2C(=O)c2ccccc2C3=O)cc(OC)c1OC (stereo not given),15.2% (inactive)
4,O=S(=O)(c1ccc(N/N=C\c2ccccc2Cl)cc1)c1ccc(N/N=C/c2ccccc2Cl)cc1,74% (inactive)
5,COc1cc(Nc2nc3ccccc3cc2C(=O)Nc2ccc(F)c(F)c2)cc(OC)c1OC,19.8% (inactive)
6,CCCC(=O)Oc1ccc2ccccc2c1,98.5% (inactive)
7,O=C(O)c1ccc(-c2nn(-c3ccc(C(=O)O)cc3)cc2CNc2ccc(Br)cc2)cc1,107% (inactive)
8,C1C[S+]2CC[S+]1CC2,111% (inactive)
9,COc1ccc(-c2[nH]c3ccccc3c2-c2ccc(OC)cc2)cc1,24.6% (inactive)
10,O=C(Nc1nc(-c2ccccc2Cl)cs1)c1cc(-c2ccc(Cl)cc2)nc2ccc(Cl)cc12,-21.9% (active)
11,COc1ccc(C(=O)C2C(C#N)C(C#N)C3c4ccccc4C=CN23)cc1 (stereo not given),94.7% (inactive)
12,Oc1ccc(Cc2ccccc2)c2cccnc12,-15.8% (active)
13,CC(=O)OC[C@]12CC[C@H]3[C@@H](C[C@H]4O[C@]45CC=CC(=O)[C@]35C)[C@]1(O)CC[C@@]2(O)[C@@](C)(O)C1CC(C)=C(C)C(=O)O1 (stereo not given in full),-11.8% (active)
14,CSCCC(NC(=O)c1ccccc1)C(=O)N/N=C1\S/C(=C/c2ccc(Cl)cc2)C(=O)N1C (stereo not given),51.6% (inactive)
15,Nc1cc(C(=O)O)cc(-n2c(O)c(C=C3N=c4ccccc4=N3)sc2=S)c1,101% (inactive)
16,CCOc1ccc(-c2cc(C3(S(=O)(=O)c4ccc(C)cc4)CC=CC3)on2)cc1,75.1% (inactive)
17,COc1ccc(/C(Cl)=N/N=C(\Cl)c2cc(OC)c(OC)c(OC)c2)cc1OC(C)=O,81.2% (inactive)
18,OC(c1cc(-c2ccccc2)nc2ccc(Cl)cc12)C1CCCCN1 (stereo not given),49.7% (inactive)
19,C=C1C(=O)O[C@H]2[C@H]1CC/C(COC(=O)NCc1nc3ccccc3[nH]1)=C\CC[C@@]1(C)O[C@@H]21,17% (inactive)
20,O=S(=O)(c1cccc(NC2=Nc3cccc4cccc2c34)c1)N1CCCC1,60.8% (inactive)
